# High-throughput results deposited in PubChem BioAssay by Broad Institute.
# This is a sample that favours compounds with a hit; in the whole collection about 6.7% have one here.
# Pf Dd2 inh = inhibitors of Plasmodium falciparum Dd2 growth; AID 1159554; P. falciparum Dd2 growth, SYBR Green, 72 h; active compounds read low; actives 2.3% (n = 94,000); activity change, % at 10 µM; in the data active = activity change below about -80%; inconclusive = no clear call, values can overlap the other calls
# C diff HTS = blocks growth of Clostridium difficile; Clostridium difficile clinical isolate growth, OD600, 24 h; active compounds read low; growth activity, negative = inhibition, % at 16 µg/mL (by protocol); actives 0.25% (n = 86,000);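 active = mean growth activity at or below -80% and every replicate also at or below -80%; inconclusive = mean at or below -80% but some replicate above -80%; inactive = mean growth activity above -80%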;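 note: 0% = DMSO wells and -100% = levofloxacin 16 µg/mL wells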
# T cruzi growth-1 = inhibitors of T. cruzi proliferation | T. cruzi beta-gal in NIH3T3, GalScreen luminescence, 90 h | inhibition, % at 8.34 µM | actives 5.9% (n = 77,000) | AID 624255;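 active = mean inhibition above about 93%, with at least 55% of replicates each passing it, limit read from the data, passing the limit was not always enough; inconclusive = only one of those two conditions holds; inactive = neither condition holds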
# T cruzi growth-2 = Trypanosoma cruzi proliferation inhibition | shares compounds with T cruzi growth-1 | T. cruzi beta-gal in NIH3T3, GalScreen luminescence, 90 h | inhibition, % at 8.35 µM | actives 72% (n = 5,600) | AID 651739;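 active = mean replicate inhibition above about 95% and at least 55% of replicates individually reaching it, limit read from the data; inconclusive = only one of the two criteria is met; inactive = neither criterion is met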
# T cruzi growth-3 = Trypanosoma cruzi proliferation inhibition; T. cruzi beta-gal in NIH3T3, GalScreen luminescence, 90 h; inhibition, % at 2.09 µM; actives 21% (n = 5,600); shares compounds with T cruzi growth-1;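 active = mean inhibition above about 95%, with at least 55% of replicates also reaching it, limit read from the data; inconclusive = meets just one of the two conditions; inactive = meets neither condition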;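 note: plate controls were neutral control median for no effect and positive control median for full effect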
# NIH3T3 tox = NIH/3T3 (mouse) viability loss; shares compounds with T cruzi growth-1; NIH/3T3 viability, CellTiter-Glo ATP luminescence, 90 h; cytotoxicity (signal decrease), % at 8.35 µM; actives 14% (n = 5,600);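 active = mean signal decrease across replicates above about 35% based on untreated-well scatter, with enough replicates individually passing, limit read from the data; inconclusive = no rule stated though some were filed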;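 note: 0% = median of neutral control wells and 100% = median of positive control wells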
# 3T3 cytotox 2 = NIH/3T3 (mouse) viability loss. actives 56% (n = 5,600). AID 651744. shares compounds with T cruzi growth-1. inhibition, % at 24.9 µM. NIH/3T3 viability, CellTiter-Glo ATP luminescence, 90 h;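 active = mean loss of cell viability signal at or above a set limit, and enough replicates individually reaching it; inconclusive = meets only the mean limit or only the replicate share; inactive = meets neither condition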;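 note: 0% = median of neutral control wells and 100% = median of positive control wells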
# * hit, by the source's call; ? = inconclusive; . = no result given.
SMILES,Pf Dd2 inh,C diff HTS,T cruzi growth-1,T cruzi growth-2,T cruzi growth-3,NIH3T3 tox,3T3 cytotox 2
COCC(=O)Nc1ccc2c(c1)C(=O)N(C)C[C@H](OC)[C@H](C)CN(C(=O)CC1CC1)[C@H](C)CO2,-4,.,-17,.,.,.,.
C[C@H](CO)N1C[C@H](C)[C@@H](CN(C)Cc2ccc(C(=O)Nc3ccccc3N)cc2)Oc2c(NC(=O)Nc3ccc4c(c3)OCO4)cccc2C1=O,-88*,.,107*,103*,88,-1,54*
CN1CCCCN2[C@H](CO)[C@@H](c3ccc(C#Cc4ccccc4F)cc3)[C@@H]2C1,-34,0,82,.,.,.,.
C[C@H]1CN([C@@H](C)CO)C(=O)Cc2cc(NC(=O)Nc3ccccc3)ccc2O[C@@H]1CN(C)Cc1ccc2c(c1)OCO2,-32,3,48,.,.,.,.
CCCC(=O)N1CC2(C1)CN(C(C)=O)[C@H](CO)c1c2c2ccc(OC)cc2n1C,23,-11,.,.,.,.,.
C[C@@H]1CCCCO[C@@H](CN(C)C(=O)c2ccccc2)[C@H](C)CN([C@H](C)CO)C(=O)c2cc(NC(=O)c3ccncc3)ccc2O1,.,-4,37,.,.,.,.
C[C@H](CO)N1C[C@H](C)[C@H](CN(C)C(=O)c2ccc3c(c2)OCO3)Oc2cc(-c3ccncc3)ccc2S1(=O)=O,-38,-1,104*,81,59,16,28*
C[C@@H]1CN([C@H](C)CO)S(=O)(=O)c2ccc(-c3ccncc3)cc2O[C@H]1CN(C)C(=O)c1ccc2c(c1)OCO2,-62,-1,105*,101*,91,29,44*
CC(C)NC(=O)N(C)C[C@H]1OCCCC[C@H](C)Oc2ccc(NC(=O)Nc3ccccc3)cc2C(=O)N([C@H](C)CO)C[C@@H]1C,-11,1,34,.,.,.,.
C[C@@H]1CCCCO[C@H](CN(C)S(=O)(=O)c2cccs2)[C@H](C)CN([C@H](C)CO)C(=O)c2cc(NS(=O)(=O)c3ccc(Cl)cc3)ccc2O1,-87*,3,99*,102*,114*,-9,9
O=C(C1CCC1)N1CC[C@@H]2[C@H](CO)Nc3ccc(-c4cccc(F)c4)cc3[C@@H]21,18,29,?,106*,91,1,70*
COc1ccc(CN(C)C[C@H]2Oc3ccc(NC(=O)Nc4ccc5c(c4)OCO5)cc3C(=O)N([C@@H](C)CO)C[C@@H]2C)cc1,8,-1,7,.,.,.,.
C[C@H](CO)N1C[C@H](C)[C@@H](CN(C)Cc2ccc(F)cc2)Oc2cc(C#Cc3ccccn3)ccc2S1(=O)=O,-34,-7,127*,106*,102*,4,-10
COc1ccc(NC(=O)Nc2ccc3c(c2)C(=O)N([C@@H](C)CO)C[C@@H](C)[C@H](CN(C)S(=O)(=O)c2ccc(OC)cc2)OCCCC[C@@H](C)O3)cc1,-57,1,84,.,.,.,.
Cc1ccc(S(=O)(=O)N[C@@H]2C=C[C@@H](CC(=O)NC3CCCCC3)O[C@@H]2CO)cc1,-2,-5,-22,.,.,.,.
C[C@H](CO)N1C[C@H](C)[C@H](CN(C)S(=O)(=O)c2ccccc2)Oc2ccc(NC(=O)CCC(F)(F)F)cc2CC1=O,18,3,23,.,.,.,.
COc1cccc(S(=O)(=O)N2CCCCN3[C@@H](CO)[C@@H](c4ccc(-c5cccnc5)cc4)[C@@H]3C2)c1,-61,-29,68,.,.,.,.
Cc1ccccc1S(=O)(=O)N1CC[C@@H]2[C@H](CO)Nc3ccc(-c4cccc(C#N)c4)cc3[C@@H]21,-5,-3,17,.,.,.,.
C[C@H](CO)N1C[C@H](C)[C@@H](CN(C)CC2CCCC2)Oc2cc(C3=CCCCC3)ccc2S1(=O)=O,-51,6,106*,97*,77,13,103*
C[C@@H]1CN([C@H](C)CO)C(=O)c2cc(N(C)C)ccc2O[C@H]1CN(C)Cc1ccc(Oc2ccccc2)cc1,-24,-7,60,.,.,.,.
CCCNC(=O)N1CC(=O)N2[C@@H](CO)[C@H](c3ccc(C#Cc4cccc(F)c4)cc3)[C@@H]2C1,3,-5,.,.,.,.,.
COc1cc(CN2CC3(CN(C(=O)Nc4c(C)noc4C)C3)c3c(n(C)c4cc(OC)ccc34)[C@H]2CO)cc(OC)c1,-47,-4,.,.,.,.,.
CN(C)C(=O)c1cccc(-c2ccc([C@H]3[C@@H](C#N)N(C(=O)C4CCC4)[C@H]3CO)cc2)c1,-7,-3,102*,-21,-8,-21,-30
C[C@H]1CN([C@@H](C)CO)C(=O)c2c(c3ccccc3n2C)-c2ccccc2CO[C@H]1CN(C)C(=O)Nc1ccccc1,-37,.,47,.,.,.,.
Cc1noc(C)c1S(=O)(=O)Nc1ccc2c(c1)C(=O)N([C@@H](C)CO)C[C@H](C)[C@@H](CN(C)C(=O)Nc1ccc(F)cc1)O2,18,.,6,.,.,.,.
SMILES,Pf Dd2 inh,C diff HTS,T cruzi growth-1,T cruzi growth-2,T cruzi growth-3,NIH3T3 tox,3T3 cytotox 2
COc1ccc2c3c([nH]c2c1)[C@H](CO)N(C(=O)c1ccc(F)cc1)CC31CN(Cc2cccnc2)C1,-36,-17,.,.,.,.,.
COc1ccccc1CNC(=O)C[C@H]1C[C@H]2c3cc(NC(=O)Nc4ccc(C(F)(F)F)cc4)ccc3O[C@H]2[C@H](CO)O1,-61,7,134*,107*,52,-20,-19
C[C@@H]1CN([C@@H](C)CO)C(=O)c2cc(NS(=O)(=O)c3ccc(F)cc3)ccc2O[C@@H](C)CCCCO[C@@H]1CN(C)S(=O)(=O)c1cccs1,.,-2,97*,108*,2,-27,-11
CN1C(=O)c2cc(NC(=O)Nc3ccccc3)ccc2OC[C@H]2O[C@H](CC(=O)O)CC[C@H]21,.,.,-4,.,.,.,.
C[C@H](CO)N1C[C@H](C)[C@H](CN(C)C(=O)NC2CCCCC2)Oc2cc(C#Cc3cccc(F)c3)ccc2S1(=O)=O,-61,-6,.,.,.,.,.
C[C@@H]1CN([C@H](C)CO)C(=O)c2cc(NC(=O)c3ccncc3)ccc2O[C@@H]1CN(C)CC1CCCCC1,5,2,-15,.,.,.,.
C[C@@H]1CCCCO[C@@H](CN(C)Cc2ccc3c(c2)OCO3)[C@@H](C)CN([C@H](C)CO)C(=O)c2cc(NS(=O)(=O)c3ccc(Cl)cc3)ccc2O1,-8,.,90,.,.,.,.
N#Cc1cccc(-c2ccc([C@H]3[C@@H](CO)N4CCCCN(C(=O)Nc5ccccc5)C[C@@H]34)cc2)c1,22,7,111*,108*,71,21,16
Cc1ccccc1-c1ccccc1[C@H]1[C@@H](C#N)N(C(=O)c2cccc(F)c2)[C@H]1CO,-67,-5,.,.,.,.,.
COc1cccc(NC(=O)N(C)C[C@@H]2Oc3ncc(C#Cc4ccccc4)cc3C(=O)N([C@@H](C)CO)C[C@H]2C)c1,-37,-6,118*,111*,103*,6,3
C[C@H](CO)N1C[C@H](C)[C@@H](CN(C)C(=O)C2CCCCC2)OCCCC[C@H](C)Oc2ccc(NC(=O)Nc3ccc4c(c3)OCO4)cc2C1=O,5,-2,111*,79,6,-19,3
